Assay outcomes from PubChem.
TROY NFkB inh = TROY signaling inhibition; AID 1347056; Q293 LMP1-TROYcd NF-kB luciferase reporter, 4 h; hit rate 0.98% among 360,000; inhibition, % at 10 µM;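 active = compounds whose plate-normalised and pattern-corrected inhibition of the luciferase reporter signal at the single screening dose is 50% or more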
EWS-Fli inh = blocks EWS/Fli oncoprotein-driven transcription | hit rate 0.67% among 350,000 | A673 NR0B1-luciferase reporter, viability-normalised | AID 651661 | inhibition, % at 12.6 µM;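 active = mean inhibition of at least 50% after viability correction, with every replicate also passing that limit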;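 note: firefly luciferase signal divided by Alamar Blue viability fluorescence both relative to DMSO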
TWEAK Fn14 block = TWEAK-Fn14 signaling inhibition; TWEAK-stimulated Fn14 reporter cells, luciferase luminescence, 8 h; inhibition, % at 10 µM; hit rate 2% among 360,000; AID 1159606; in the data active = inhibition above about 50%
KKLEB cytotox = reduces viability of KKLEB cystic fibrosis airway cells. KKLEB CF airway cells viability, ATPlite luminescence, overnight; stronger effect = lower value; cells stimulated with P. aeruginosa culture filtrate. activity change (cytotoxicity), % at 5 µM. hit rate 0.36% among 360,000;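 active = corrected activity change at or below -50% at 5 µM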
LGR2 inh = blocks bursicon-induced cAMP signaling via Drosophila LGR2; HEK293 LGR2, CRE-luciferase, bursicon-stimulated, 4 h; inhibition, % at 9.99 µM; hit rate 0.35% among 380,000; AID 720647;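 active = drop in luminescence signal, shown as inhibition above about 50% in the replicate tests, limit read from the data, passing the limit was not always enough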;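 note: agonist challenge used bursicon conditioned medium at about half maximal strength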
CF NFkB inh = blocks PAF-induced NF-kB reporter in cystic fibrosis cells; KKLEB NF-kB-GFP reporter, GFP fluorescence overnight; inhibition, % at 5 µM; AID 588850; hit rate 0.86% among 360,000;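 active = at least 50% inhibition at 5 µM, scaled per plate between neutral and stimulator controls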;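 note: PAF is a Pseudomonas aeruginosa culture filtrate used as stimulus; plate controls were PAF-stimulated DMSO wells for no effect and unstimulated DMSO wells for full effect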
Active calls of the source: *; · = not tested or not shown. An excerpt weighted towards active compounds, which were near 2.6% of everything screened.

SMILES	TROY NFkB inh	EWS-Fli inh	TWEAK Fn14 block	KKLEB cytotox	LGR2 inh	CF NFkB inh
NC(=O)C1CCN(c2ccc3c(c2)S(=O)(=O)c2ccccc2C3=O)CC1	63.5*	-82.0	49.0	-9.2	-32.8	8.7
CC1(C)Cc2c(C#N)c(NCc3ccco3)nc(-c3ccco3)c2CO1	-2.1	·	15.3	-15.1	·	9.9
Brc1ccc(OCc2ccccc2)c(CNCc2ccncc2)c1	51.7*	·	26.5	-12.0	1.2	14.9
CC(Nc1cccc2ccccc12)C(=O)N/N=C/c1ccc([N+](=O)[O-])cc1 (stereo not given)	44.7	·	100.3*	3.6	-12.6	-38.9
O=C(C[C@@H]1CC[C@@H](NC(=O)NC2CCCCC2)[C@H](CO)O1)NCc1ccc(Cl)cc1	·	1.3	·	·	0.2	·
Cc1ccccc1OCC(=O)NC(=S)Nc1ccc(N2CCOCC2)c(Cl)c1	10.8	·	-20.8	-3.8	·	20.5
COC(=O)C1=C(C)N(Cc2ccc(C(F)(F)F)cc2)C(=NCC2CC2)NC1c1cccc(Cl)c1 (stereo not given)	·	28.5	·	·	56.8*	·
O=C(/C=C/c1c(F)cccc1Cl)c1ccc(O)cc1	-7.2	7.0	61.0*	1.3	8.5	19.6
Cc1oc2cc3c(C(=O)N4CCCCC4)c(C)oc3cc2c1C(=O)N1CCCCC1	59.5*	·	73.7*	8.4	-99.1	4.6
Nc1nn(S(=O)(=O)c2ccccc2)cc1-c1ccc([N+](=O)[O-])cc1	-14.4	83.3*	0.3	-9.8	2.5	3.8
Cc1cc(-c2csc(NC(=O)c3ccc(=O)[nH]c3)n2)c(C)n1Cc1ccco1	4.8	3.9	58.3*	-9.7	2.4	3.3
Cc1cc(C(=O)N/N=C/c2ccc(Cl)c([N+](=O)[O-])c2)c(C)n1-c1ccc(F)cc1	41.6	3.0	63.2*	1.4	2.6	1.0
CO[C@@H]1CN(C)C(=O)c2ccc(NC(=O)NC(C)C)cc2OC[C@@H](C)N(CC2CC2)C[C@@H]1C	·	0.9	·	·	2.1	·
CC1CCCN(c2ncnc3c2cnn3-c2ccccc2)C1 (stereo not given)	80.0*	68.7*	92.5*	-54.5*	83.9*	-34.1
COc1ccc(/C=C(\CC(=O)O)c2nc3ccccc3o2)cc1	39.1	-58.0	46.4	-29.3	-80.4	0.6
O=C(Nc1cccc(S(=O)(=O)Nc2ccc(Cl)cc2)c1)c1ccc(Cl)nc1	53.1*	26.3	80.3*	9.5	17.4	-2.2
CS(=O)(=O)c1ccc(C(=O)NCCN2C(=O)S/C(=C\c3cccnc3)C2=O)cc1[N+](=O)[O-]	15.1	63.9*	83.5*	-68.0*	68.7*	78.0*
O=C(Cc1ccccn1)N[C@@H]1CC[C@H](CCNS(=O)(=O)c2cccc(F)c2)O[C@@H]1CO	·	-18.2	·	·	2.1	·
COC(=O)c1ccccc1S(=O)(=O)N1CCC(NC(=O)C(Cc2cccc(OC)c2OC)NC(C)=O)CC1 (stereo not given)	7.7	3.2	1.9	-6.4	-3.1	-1.7
Cc1cc(C(=O)N/N=C2\CCCC(=O)C2)c(C)o1	5.5	-2.9	2.0	-3.1	-2.1	21.8
COC(=O)[C@H]1[C@H](CO)[C@H]2Cn3c(ccc(-c4cccc(C(=O)N(C)C)c4)c3=O)[C@H]2N1C	·	11.4	·	·	-12.2	·
c1ccc(CCc2nn3c(-c4ccncc4)nnc3s2)cc1	28.7	·	73.9*	-13.7	·	72.0*
O=C(CCCn1c(=S)[nH]c2ccsc2c1=O)Nc1ccc(F)cc1	-4.9	13.9	-7.9	-14.8	8.2	11.5
Cc1ccc(-c2nc(N)n(C(=O)c3cccnc3)n2)cc1	-50.2	·	-21.6	1.2	·	1.5
C[C@@H]1CN([C@@H](C)CO)S(=O)(=O)c2ccc(C#Cc3ccccc3)cc2O[C@H]1CN(C)C(=O)c1ccccn1	·	16.3	·	·	-13.6	·
SMILES	TROY NFkB inh	EWS-Fli inh	TWEAK Fn14 block	KKLEB cytotox	LGR2 inh	CF NFkB inh
COc1cc(-c2noc(C)c2/C=C/c2cccc([N+](=O)[O-])c2)cc(OC)c1OC	23.3	54.2*	11.5	-48.1	22.4	34.9
CN(C)C(=O)[C@H]1[C@H](CO)[C@H]2Cn3c(ccc(-c4ccccc4)c3=O)[C@H]2N1CCC(F)(F)F	·	2.8	·	·	3.0	·
CCOC(=O)Cc1csc(NC(=O)CSc2ncnc3c2cnn3-c2ccc(OC)cc2)n1	32.8	·	60.9*	-5.4	·	10.8
C[C@@H]1CN([C@H](C)CO)S(=O)(=O)c2ccc(C#CC3(O)CCCC3)cc2O[C@@H]1CN(C)C(=O)Nc1ccc(F)cc1	·	12.2	·	·	9.9	·
C[C@H](CO)N1C[C@H](C)[C@@H](CN(C)C(=O)CCC(F)(F)F)OCCCC[C@H](C)Oc2ccc(NS(=O)(=O)c3ccc(F)cc3)cc2C1=O	·	-4.1	·	·	-23.5	·
O=c1c(Cc2ccc(Cl)cc2Cl)c(O)ccn1Cc1ccc(Cl)cc1	50.8*	·	-3.1	-0.1	-16.4	-1.9
O=C(c1ccc(Br)cc1)c1cc([N+](=O)[O-])ccc1N1CCOCC1	5.0	45.6	-12.5	-38.9	-9.4	25.0
CCCCn1c(N)c(-c2nc3ccccc3s2)c2c([N+](=O)[O-])nn(C)c(=O)c21	2.8	·	-21.6	-32.7	-10.4	48.7
CC(C)C(NC(=O)CSCc1ccc([N+](=O)[O-])cc1)C(C)C	9.1	77.6*	14.7	2.1	2.7	-4.2
Cc1cccc(NC(=S)NN2CCN(C)CC2)c1C	-2.2	·	-5.7	-8.0	17.9	4.6
CCc1ccc(/C=C2\SC(=S)N(CCCC(=O)Nc3ccccn3)C2=O)cc1	71.5*	·	40.9	-2.2	·	2.6
Cc1ccc(-n2[nH]c(=O)c3cccnc32)cc1	-4.0	·	8.2	10.4	·	12.4
c1ccc(-c2ccc(-c3cn4c(n3)CCC4)cc2)cc1	29.7	·	55.1*	-22.8	·	-17.0
CCOc1ccc2nc(NC(=O)CSc3nnc(-c4ccncc4)n3CC3CCCO3)sc2c1 (stereo not given)	-69.2	·	-2.3	-15.7	·	-1.6
O=C(NC(=S)Nc1ccc(N2CCCCC2)cc1)c1ccc2c(c1)OCCO2	77.5*	1.7	54.9*	-4.6	·	-1.4
CC(=O)Oc1ccc(N2C(=O)c3cccc4c([N+](=O)[O-])ccc(c34)C2=O)cc1	55.1*	66.3*	-99.1	0.1	-2.0	14.5
C[C@@H]1CCCCO[C@H](CN(C)C(=O)CCCN(C)C)[C@H](C)CN([C@@H](C)CO)C(=O)c2cc(NS(=O)(=O)c3ccc(F)cc3)ccc2O1	·	-6.1	·	·	-0.3	·
